Assay results as given in PubChem BioAssay (NCATS).
“And” between values parts separate entries of the source, which are not always exact repeats. Identical values can stand only once. Inconclusive results are not listed. The source holds several records for some structures; these can differ, active in one and inactive in another. The source made the active and inactive calls. Unless noted, calls come from the whole dose curve; as a rule, active = well fitted curve in either direction with a large enough effect (not every such curve was filed as active); inconclusive = small, poorly fitted or top-dose-only effect, or another doubt; inactive = flat fitted curve, though single readings scatter.

Key:
[1] = AP1 Signaling Pathway (AID 357); conditions: ME-180 AP-1-bla reporter, EGF-induced, beta-lactamase ratio, 5 h;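 note: ME-180 reporter cells stimulated with EGF at its EC50 level; % is set by controls: 0 for no effect and ±100 for the full control effect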
Outline: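 Titration-series screen for positive or negative modulators of EC50 EGF-induced signaling in ME-180 cells carrying an AP-1-driven beta-lactamase reporter. After 5 hours at 37 degrees Celsius, CCF4 460nm/530nm emission ratio gave %Activity; AC50 values derived.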

[2] = molecular target: Cytochrome P450 1A2 (Homo sapiens) (UniProt P05177); assay: p450-cyp1a2 (AID 410; calls by dose curve; note: potency is the fitted concentration of half-maximal effect;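 for activity change, negative = inhibition: -100% = full effect of reference inhibitor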); conditions: recombinant CYP1A2, luciferin-ME demethylation, luminescence; series mostly up to 57 µM
Outline: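 20nM CYP1A2, 100uM Luciferin-ME (=Km), 100mM KPO4; cpd 10 min RT; +NADPH regen, 60 min RT; stop/detect 20 min; luminescence. Normalized to furafylline 57 uM = full inhibition.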

[3] = NFAT Signaling Pathway (AID 444); conditions: Jurkat NFAT-bla M1, carbachol, beta-lactamase ratio, 5 h;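 note: carbachol stimulus at about its EC50 of 1 µM final; % is set by controls: 0 for no effect and ±100 for the full control effect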
Outline: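 Jurkat cells with NFAT-driven β-lactamase reporter and co-expressed M1 receptor, stimulated with carbachol (final 1 uM, ~EC50), compound titration, 5 h at 37 °C. CCF4 loaded 1 h at RT; 460/530 nm ratio gave %activity and AC50.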

[4] = Stat Signaling Pathway (AID 446); conditions: ME-180 (cervical carcinoma) SIE beta-lactamase reporter, IL-6 stimulated, 5 h; series mostly up to 17.2 µM;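 note: ME-180 cervical cancer cells given 40 pM IL-6 alongside compound; SIE-controlled beta-lactamase reporter measured as 460/530 nm FRET emission ratio; % is set by controls: 0 for no effect and ±100 for the full control effect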
Outline: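 Compound effects on IL-6-induced STAT reporter activity were measured in ME-180 cells. After overnight culture, cells were co-treated with 40 pM IL-6 for 5 hrs before beta-lactamase substrate loading at room temperature.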

[5] = molecular target: Lysosomal acid glucosylceramidase (Homo sapiens) (UniProt P04062); assay: Glucocerebrosidase-p2 (AID 348; in the data active = potency below about 10 µM; note: potency is the fitted concentration of half-maximal effect); conditions: purified GBA, blue fluorogenic substrate, 40 min
Outline: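 Normal human glucocerebrosidase (0.2 nM) with blue fluorogenic substrate (80 uM final) in citrate/phosphate pH 5.9 with 10mM sodium taurocholate, 0.01% tween-20; 40 min RT, NaOH/glycine stop; fluorescence Ex 365/Em 440; AC50 from a titration from 0.6 nM upwards.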

[6] = Cell Viability - BJ (AID 421; calls by dose curve;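 note: potency is the fitted concentration of half-maximal effect; cells exposed to compound for 40 hours at 37 °C before readout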); conditions: BJ fibroblast viability, qHTS
Outline: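 Luminescent ATP signal (CellTiter-Glo, 20 min at room temperature) served as the read-out of viable BJ cells after 40 hours of compound treatment. Responses were scaled between DMSO and 100 uM tamoxifen, and AC50 values were obtained by Hill modeling.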

[7] = Cell Viability - Hek293 (AID 427;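 active = compounds whose dose-response curve shows a full or clear partial loss of cell viability, called from curve shape rather than a numeric limit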;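 note: potency is the fitted concentration of half-maximal effect; cells exposed to compound for 40 hours at 37 °C before reading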); conditions: qHTS
Outline: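 Luminescent ATP read-out (CellTiter-Glo, 20 min RT) after 40 hr compound exposure at 37 °C in complete medium. Signal normalized to DMSO (basal) and 100 uM tamoxifen (100% inhibition); concentration-response fitted with the standard Hill equation to give AC50.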

[8] = Cell Viability - HepG2 (AID 433; calls by dose curve;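 note: potency is the fitted concentration of half-maximal effect; potency for ATP loss meaning cytotoxicity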); conditions: qHTS
Outline: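 Cytotoxicity read as ATP loss (CellTiter-Glo luminescence) after 40 hr compound exposure of HepG2, 1500 cells/well, 37 °C. AC50 by Hill equation; 0% set by DMSO, 100% inhibition by 100 uM tamoxifen.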

[9] = Cell Viability - MRC5 (AID 434; calls by dose curve;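 note: potency is the fitted concentration of half-maximal effect; cells exposed to compound for 40 hours at 37 °C; potency reflects cytotoxicity seen as loss of intracellular ATP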); conditions: MRC5 lung fibroblast viability, qHTS
Outline: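 ATP luminescence read-out (CellTiter-Glo, 20 min RT) after 40 hr, 37 °C compound exposure of 1500 MRC5 cells/well. Data normalized to DMSO (basal) and 100 uM tamoxifen (100% inhibition); AC50 from standard Hill equation.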

[10] = Cell Viability - Jurkat (AID 426;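 active = dose-dependent loss of cell ATP signal giving a full or clear fitted curve, ranked by lower potency value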;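 note: potency is the fitted concentration of half-maximal effect; cells exposed to compound for 40 hours at 37 °C before ATP read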); conditions: qHTS
Outline: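 Luminescent ATP read-out (CellTiter-Glo, 20 min at room temperature) after 40 hr compound exposure at 37 °C of Jurkat E6-1 cells, 5000/well. Decreased ATP taken as cytotoxicity; AC50 from standard Hill equation.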

Cytochrome P450 1A2 (Homo sapiens), sequence (P05177 whole entry, looked up): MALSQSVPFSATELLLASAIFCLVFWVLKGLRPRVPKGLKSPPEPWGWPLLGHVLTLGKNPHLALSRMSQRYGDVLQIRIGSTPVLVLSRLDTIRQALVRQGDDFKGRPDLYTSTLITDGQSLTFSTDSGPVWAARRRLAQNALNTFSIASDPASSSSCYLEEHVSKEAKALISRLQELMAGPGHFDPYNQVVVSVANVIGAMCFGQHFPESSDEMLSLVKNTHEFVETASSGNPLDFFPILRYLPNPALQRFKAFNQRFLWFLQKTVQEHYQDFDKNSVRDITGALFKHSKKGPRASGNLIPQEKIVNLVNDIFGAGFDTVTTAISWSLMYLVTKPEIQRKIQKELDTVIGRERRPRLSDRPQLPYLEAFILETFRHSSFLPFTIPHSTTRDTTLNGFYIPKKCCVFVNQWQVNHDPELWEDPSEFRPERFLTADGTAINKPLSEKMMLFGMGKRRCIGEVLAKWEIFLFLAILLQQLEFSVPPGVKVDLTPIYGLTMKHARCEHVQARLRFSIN
Lysosomal acid glucosylceramidase (Homo sapiens), sequence (P04062 whole entry, looked up): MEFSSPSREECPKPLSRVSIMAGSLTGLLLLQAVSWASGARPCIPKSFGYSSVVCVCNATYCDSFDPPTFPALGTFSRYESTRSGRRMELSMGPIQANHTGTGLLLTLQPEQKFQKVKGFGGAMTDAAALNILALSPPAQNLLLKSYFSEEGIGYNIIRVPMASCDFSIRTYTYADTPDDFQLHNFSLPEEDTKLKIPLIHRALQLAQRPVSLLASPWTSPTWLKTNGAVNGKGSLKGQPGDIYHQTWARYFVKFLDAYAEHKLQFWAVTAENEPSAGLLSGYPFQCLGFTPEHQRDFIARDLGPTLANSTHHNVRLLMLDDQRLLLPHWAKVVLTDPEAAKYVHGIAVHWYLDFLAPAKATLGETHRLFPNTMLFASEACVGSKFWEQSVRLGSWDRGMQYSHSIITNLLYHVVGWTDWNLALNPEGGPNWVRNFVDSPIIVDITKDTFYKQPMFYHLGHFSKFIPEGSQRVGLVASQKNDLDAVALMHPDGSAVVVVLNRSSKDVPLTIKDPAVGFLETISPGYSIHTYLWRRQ

O=C(CCNNC(=O)c1ccncc1)NCc1ccccc1
active: Potency [2] 31.6 µM and 12.6 µM
inactive: activity change, negative = inhibition ([1]; at 17.2 µM (top of the series)) -5.47% and 0.412% | activity change, negative = inhibition ([1]; at 38 µM (top of the series)) 1.11% | activity change, negative = inhibition ([3]; at 17.2 µM (top of the series)) -23.8% and -5.87% | activity change, negative = inhibition ([3]; at 38 µM (top of the series)) 4.78% | outcome [4]

CC(=O)Nc1nnc(S(N)(=O)=O)s1
inactive: activity change, negative = inhibition ([1]; at 17.2 µM (top of the series)) 2.87% | activity change, negative = inhibition ([1]; at 38 µM (top of the series)) 2.53% | Potency [2] | activity change, negative = inhibition ([3]; at 17.2 µM (top of the series)) -0.673% and -9.62% | activity change, negative = inhibition ([3]; at 38 µM (top of the series)) 2.29% | outcome [4]

CN(C)CCOC(=O)COc1ccc(Cl)cc1
active: Potency [2] 15.8 µM and 10 µM
inactive: activity change, negative = inhibition ([1]; at 17.2 µM (top of the series)) 0.605% | activity change, negative = inhibition ([1]; at 38 µM (top of the series)) -0.251% | activity change, negative = inhibition ([3]; at 17.2 µM (top of the series)) 0.868% | activity change, negative = inhibition ([3]; at 38 µM (top of the series)) 7.1% | outcome [4]

O=C(O)CN(CCN(CC(=O)O)CC(=O)O)CCN(CC(=O)O)CC(=O)O
inactive: activity change, negative = inhibition ([1]; at 17.2 µM (top of the series)) -3.91% | activity change, negative = inhibition ([1]; at 38 µM (top of the series)) 10% | Potency [2] | activity change, negative = inhibition ([3]; at 17.2 µM (top of the series)) -4.47% | activity change, negative = inhibition ([3]; at 38 µM (top of the series)) 2.2% | outcome [4]

Cc1ccc(Cl)c(Nc2ccccc2C(=O)O)c1Cl
inactive: activity change, negative = inhibition ([1]; at 17.2 µM (top of the series)) -18.4% | activity change, negative = inhibition ([1]; at 38 µM (top of the series)) -15.5% | Potency [2] | activity change, negative = inhibition ([3]; at 17.2 µM (top of the series)) -24% and 22.1% | activity change, negative = inhibition ([3]; at 38 µM (top of the series)) 0.114% | outcome [4]

CCO/C([O-])=N/c1c[n+](N2CCOCC2)no1
inactive: activity change, negative = inhibition ([1]; at 17.2 µM (top of the series)) -2.58% and 9.89% | activity change, negative = inhibition ([1]; at 38 µM (top of the series)) 19.4% | Potency [2] | activity change, negative = inhibition ([3]; at 17.2 µM (top of the series)) -13.9% and -20.6% | activity change, negative = inhibition ([3]; at 38 µM (top of the series)) -9.67% | outcome [4]

Cc1scc2c1N(C(=O)CN1CCN(C)CC1)c1ccccc1NC2=O
active: activity change, negative = inhibition ([3]; at 17.2 µM (top of the series)) -41.8% | activity change, negative = inhibition ([3]; at 38 µM (top of the series)) -72.8%
inactive: activity change, negative = inhibition ([1]; at 17.2 µM (top of the series)) 4.19% | activity change, negative = inhibition ([1]; at 38 µM (top of the series)) 15.1% | Potency [2] | outcome [4]

CC(C)NNC(=O)c1ccncc1
inactive: activity change, negative = inhibition ([1]; at 17.2 µM (top of the series)) 5.09% | activity change, negative = inhibition ([1]; at 38 µM (top of the series)) -0.742% | Potency [2] | activity change, negative = inhibition ([3]; at 17.2 µM (top of the series)) -0.394% | activity change, negative = inhibition ([3]; at 38 µM (top of the series)) -0.596% | outcome [4]

Cc1nc2sccn2c(=O)c1CCN1CCC(=C(c2ccc(F)cc2)c2ccc(F)cc2)CC1
inactive: activity change, negative = inhibition ([1]; at 17.2 µM (top of the series)) -9.89% | activity change, negative = inhibition ([1]; at 38 µM (top of the series)) -17.2% | Potency [2] | outcome [4]

CC1=NS(=O)(=O)c2cc(Cl)ccc2N1
inactive: activity change, negative = inhibition ([1]; at 17.2 µM (top of the series)) 5.8% and -6.56% | activity change, negative = inhibition ([1]; at 38 µM (top of the series)) -8.76% | activity change, negative = inhibition ([3]; at 17.2 µM (top of the series)) -1.94% and 7.03% | activity change, negative = inhibition ([3]; at 38 µM (top of the series)) 2.63% | outcome [4]
active: Potency [2] 7.94 µM and 3.16 µM and 2 µM

O=C(O)CP(=O)(O)O
inactive: Potency [5] > 11.4 µM | activity change, negative = inhibition ([1]; at 7.69 µM (top of the series)) 0.401% | activity change, negative = inhibition ([1]; at 38 µM (top of the series)) 7.05% | Potency [2] | activity change, negative = inhibition ([3]; at 7.69 µM (top of the series)) -1.52% | activity change, negative = inhibition ([3]; at 38 µM (top of the series)) 3.66% | outcome [4]

CN(C)CC/C=C1\c2ccccc2COc2ccccc21
active: Potency [2] 12.6 µM and 5.01 µM and 15.8 µM | activity change, negative = inhibition ([3]; at 17.2 µM (top of the series)) -44.9%
inactive: activity change, negative = inhibition ([1]; at 17.2 µM (top of the series)) 22.2% | activity change, negative = inhibition ([1]; at 38 µM (top of the series)) 23.8% | outcome [4]

CCn1cc(C(=O)O)c(=O)c2cc3c(cc21)OCO3
active: Potency [2] 5.01 µM and 2.51 µM
inactive: activity change, negative = inhibition ([1]; at 17.2 µM (top of the series)) -4.15% | activity change, negative = inhibition ([1]; at 38 µM (top of the series)) -1.96% | activity change, negative = inhibition ([3]; at 17.2 µM (top of the series)) -7.01% | activity change, negative = inhibition ([3]; at 38 µM (top of the series)) 7.6% | outcome [4]

C[C@]12CCC(=O)C=C1CC[C@@H]1[C@@H]2C(=O)C[C@@]2(C)[C@H]1CC[C@]2(O)C(=O)CO
inactive: activity change, negative = inhibition ([1]; at 17.2 µM (top of the series)) 7.64% | activity change, negative = inhibition ([3]; at 17.2 µM (top of the series)) -6.84% | outcome [4]

CN(C)CCN(Cc1cccs1)c1ccccn1
inactive: outcome [4]
inactive and 12.6 µM (active): Potency [2]

C=CCc1ccccc1OCC(O)CNC(C)C (stereo not given)
inactive: activity change, negative = inhibition ([1]; at 17.2 µM (top of the series)) 12.6% | activity change, negative = inhibition ([3]; at 17.2 µM (top of the series)) 5.58% | outcome [4]

CN(C)CCCN1c2ccccc2Sc2ccc(C(F)(F)F)cc21
active: Potency [2] 1.58 µM and 794 nM | activity change, negative = inhibition ([3]; at 17.2 µM (top of the series)) -88.2%
inactive: outcome [4]

CCc1cccc(N(C)C(N)=Nc2cccc3ccccc23)c1
inactive: activity change, negative = inhibition ([3]; at 38 µM (top of the series)) -9.54%

CCOC(=O)C1=C(C)NC(C)=C(C(=O)OC)C1c1cccc(Cl)c1Cl (stereo not given)
inactive: activity change, negative = inhibition ([1]; at 17.2 µM (top of the series)) -7.25% | outcome [4]

O=c1[nH]c(=O)n([C@H]2C[C@H](O)[C@@H](CO)O2)cc1Br
inactive: Potency [6] > 92 µM | Potency [7] > 92 µM | Potency [8] > 92 µM | Potency [9] > 92 µM

Nc1ncn([C@@H]2O[C@H](CO)[C@@H](O)[C@H]2O)c(=O)n1
inactive: Potency [6] > 92 µM | Potency [8] > 92 µM
active: Potency [10] 1.01 µM | Potency [7] 6.9 µM

Cc1nc2c([nH]1)c(=O)n(C)c(=O)n2Cc1ccco1
inactive: activity change, negative = inhibition ([1]; at 38 µM (top of the series)) -6.02% | activity change, negative = inhibition ([3]; at 38 µM (top of the series)) -9.82% | outcome [4]

C[C@]12C=CC(=O)C=C1CC[C@H]1[C@@H]3C[C@@H](O)[C@](O)(C(=O)CO)[C@@]3(C)C[C@H](O)[C@@]12F
inactive: activity change, negative = inhibition ([1]; at 17.2 µM (top of the series)) -5.22% | activity change, negative = inhibition ([3]; at 17.2 µM (top of the series)) 16.1% | outcome [4]

COCC(=O)O[C@]1(CCN(C)CCCc2nc3ccccc3[nH]2)CCc2cc(F)ccc2[C@@H]1C(C)C
active: Potency [2] 31.6 µM
inactive: activity change, negative = inhibition ([3]; at 38 µM (top of the series)) -15.7% | outcome [4]

CN(C)[C@@H]1C(=O)C(C(N)=O)=C(O)[C@@]2(O)C(=O)C3=C(O)c4c(O)ccc(Cl)c4[C@@H](O)[C@H]3C[C@@H]12
inactive: activity change, negative = inhibition ([1]; at 17.2 µM (top of the series)) -3.11% | activity change, negative = inhibition ([3]; at 17.2 µM (top of the series)) 0.847% | outcome [4]
